Measurements taken from PubChem BioAssay.
Active and inactive are the calls of the source.

Columns and labels:
Albumin (Bos taurus) = Albumin (Bos taurus) (UniProt P02769); test: bovine serum albumin binders on microarray, profiling panel, artefact control for SMM control protein annotation, biochemical, small-molecule microarray, Alexa647 label, 635/667 nm fluorescence (AID 1118); details: BSA-A647 binding, fluorescence 635 nm, higher = more signal;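 note: score merges 667 nm emission intensity and signal-to-noise per printed compound spot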
Sequence of Albumin (Bos taurus) (P02769 whole entry, looked up): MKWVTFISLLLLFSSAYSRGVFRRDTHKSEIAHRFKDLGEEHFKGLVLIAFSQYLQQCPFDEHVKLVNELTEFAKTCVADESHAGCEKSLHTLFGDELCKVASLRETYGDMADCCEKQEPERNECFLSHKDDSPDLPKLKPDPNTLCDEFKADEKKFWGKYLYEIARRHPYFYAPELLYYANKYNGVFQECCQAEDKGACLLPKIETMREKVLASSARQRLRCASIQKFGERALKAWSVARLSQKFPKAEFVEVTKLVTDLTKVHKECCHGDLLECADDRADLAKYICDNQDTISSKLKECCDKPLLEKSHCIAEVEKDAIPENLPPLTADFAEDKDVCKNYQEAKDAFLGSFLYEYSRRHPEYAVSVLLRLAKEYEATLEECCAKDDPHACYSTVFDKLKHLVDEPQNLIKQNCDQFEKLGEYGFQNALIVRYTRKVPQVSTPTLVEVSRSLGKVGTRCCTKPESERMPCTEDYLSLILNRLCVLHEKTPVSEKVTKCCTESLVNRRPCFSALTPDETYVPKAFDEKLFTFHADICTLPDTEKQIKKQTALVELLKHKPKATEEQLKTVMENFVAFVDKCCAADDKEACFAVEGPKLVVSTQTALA

[1] = small-molecule microarray binders of probe aXIP, primary screen, biochemical, NeuroSMM set, 635/667 nm fluorescence (AID 1119); details: higher = more signal, called active from +8 up or from −8 down;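 note: probe is the protein aXip251-270 applied at 1 µg/mL to compound-printed slides; binding of probe to printed compounds measured as 667 nm fluorescence plus signal to noise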
[2] = small-molecule binders of probe aNOTCH3, primary screen, biochemical, small-molecule microarray, 635/667 nm fluorescence (AID 1120); details: higher = more signal;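 note: probe is a biotin-tagged antibody raised against NOTCH3 rather than NOTCH3 protein; score merges spot fluorescence near 667 nm with spot signal to noise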
[3] = small-molecule binders of probe aNOTCH2, primary screen, biochemical, small-molecule microarray, 635/667 nm fluorescence (AID 1121); details: higher = more signal;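 note: score merges feature fluorescence read at 667 nm with its signal to noise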
[4] = molecular target: Carbonic anhydrase 2 (Homo sapiens) (UniProt P00918); test: CAII small-molecule binders, profiling panel, biochemical, small-molecule microarray, Alexa647-labelled CAII (AID 1122); details: CAII-A647 binding fluorescence, higher = more signal
[5] = COS7 lysate on small-molecule microarray, probe aHis, 635 nm (AID 1123); details: COS7 cell lysate, fluorescence, higher = more signal;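 note: z-score combines 667nm fluorescence intensity with signal-to-noise per printed compound spot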
[6] = compound binding in COS7 lysate, probe aLAP1, primary screen, cell lysate, small-molecule microarray (AID 1124); details: probe aLAP1, fluorescence, higher = more signal;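 note: lysate comes from COS7 cells expressing LAP1 and is applied at 0.3 µg/mL; score merges spot fluorescence near 667 nm with signal-to-noise over triplicate slides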
Sam68 (KHDRBS1) = test: Sam68 small-molecule binders, primary screen, biochemical, small-molecule microarray, 635 nm fluorescence (AID 1125); details: small-molecule microarray binding, higher = more signal;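 note: score merges 667 nm channel intensity with signal to noise over triplicate slides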
[7] = tested on: Chordin-like protein 2 (CHRDL2); test: CHRDL2 small-molecule binders, primary screen, biochemical, small-molecule microarray, 635 nm fluorescence (AID 1126); details: small-molecule microarray binding, fluorescence 635 nm; higher = more signal;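 note: printed compound slides probed with Chrdl2 protein at 4 µg/mL for 1 h at 4 C; score merges 667 nm emission intensity with signal to noise over three replicate slides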
[8] = molecular target: Concanavalin-A (Canavalia ensiformis) (UniProt P02866); test: ConA small-molecule binders, primary screen, artefact control for SMM control protein annotation, biochemical, small-molecule microarray, Alexa647 label, 635 nm (AID 1127); details: ConA-A647 binding fluorescence, higher = more signal;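 note: z combines 667 nm emission intensity with signal-to-noise across three replicate slides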
Sequence of Concanavalin-A (Canavalia ensiformis) (P02866 whole entry, looked up): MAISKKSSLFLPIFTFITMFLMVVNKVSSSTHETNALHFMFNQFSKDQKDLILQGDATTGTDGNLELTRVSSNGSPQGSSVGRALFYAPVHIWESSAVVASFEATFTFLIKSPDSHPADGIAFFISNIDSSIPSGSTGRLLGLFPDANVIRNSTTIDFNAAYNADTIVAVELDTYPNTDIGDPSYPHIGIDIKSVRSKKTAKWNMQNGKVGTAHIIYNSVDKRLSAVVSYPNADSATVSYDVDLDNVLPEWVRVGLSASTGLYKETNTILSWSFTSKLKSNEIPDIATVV

| Compound | composite z-score (Albumin (Bos taurus)) | composite Z-score [1] | composite z-score [2] | composite z-score [3] | composite z-score [4] | composite z-score [5] | composite z-score [6] | composite z-score (Sam68 (KHDRBS1)) | composite z-score [7] | composite z-score [8] |
| --- | --- | --- | --- | --- | --- | --- | --- | --- | --- | --- |
| CC(C)N1C(=O)C[C@@](C(=O)O)(c2ccc([N+](=O)[O-])cc2)[C@H]1c1ccc(CO)cc1 | -0.795 | 0.589 (inactive) | -0.0947 | -0.0586 | 0.754 | 1.52 | 0.0273 | 0.69 | -1.25 | 0.279 |
| CC(C)[Si](C#C[Si](C(C)C)(C(C)C)C(C)C)(O[C@H](c1ccccc1)c1cn(Cc2ccccc2)nn1)C(C)C | -0.0062 | -0.058 (inactive) | 0.143 | -0.146 | 0.237 | -0.366 | -0.0307 | 1.02 | 0.511 | 0.135 |
| CCCC=C(CCC)[C@@H](NC(=O)c1cccs1)c1ccc(C(=O)OC)cc1 | -0.0481 | 0.0599 (inactive) | 1.29 | 0.728 | 0.0222 | 0.0362 | -0.0022 | -0.411 | 0.513 | 0.588 |
| CC(c1ccccc1)C(O)C1C=CC2C(=O)N(C)C(=O)C2N1Nc1ccccc1 (stereo not given) | 0.921 | 0.318 (inactive) | 0.5 | -0.0067 | 0.601 | 2.5 | 0.406 | 1.31 | -0.826 | 1.21 |
| COC(=O)[C@@]1(Cc2ccc(OC)cc2)[C@H]2c3cc(C(=O)N4CCCC4)n(CCc4c[nH]c5ccc(O)cc45)c3C[C@H]2CN1C(=O)c1ccccc1 | 0.863 | 0.714 (inactive) | 0.298 | 0.0409 | 0.774 | 2.05 | 0.441 | 1.34 | -0.135 | 0.992 |
| O=C(NCCN1CCOCC1)[C@@H]1c2ccccc2C(=O)N(Cc2ccccc2Cl)[C@H]1c1ccc(CO)cc1 | -0.281 | 0.239 (inactive) | -0.224 | -0.0986 | 0.667 | 0.0465 | 1.67 | -0.721 | -0.761 | -1.19 |
| C=CCN1C(=O)[C@]2(CCC(=O)OC(C)(C)C)N=C(c3ccc(OCCCO)cc3)O[C@@H]2c2ccccc21 | -0.361 | -0.014 (inactive) | 0.185 | -0.118 | 0.256 | 1.38 | 0.023 | 0.587 | 0.281 | 1.14 |
| CCOC(=O)C=Cc1cccc(C)c1O | -0.268 | -0.352 (inactive) | -0.0881 | -0.114 | 0.422 | -0.15 | 0.514 | -0.0261 | -0.0961 | 0.0646 |
| CC(C)C(CO)N1C(=O)[C@@H]2[C@H]3C(=O)OCC=C[C@H]3OC23C=CCN(c2ccc(Cl)cc2)C(=O)[C@@H]13 (stereo not given in full) | -1.26 | -0.268 (inactive) | -0.171 | -0.117 | 0.839 | -0.372 | -0.364 | 0.0729 | -0.847 | -0.842 |
| CC1=C2[C@@H](CCc3ccccc3)OB(O)C[C@@H]2[C@@H]2C(=O)N(C)C(=O)[C@@H]2C1 | 0.541 | 0.706 (inactive) | 0.248 | -0.138 | 0.422 | 0.0513 | 0.76 | 0.453 | 0.723 | 0.245 |
| [N-]=[N+]=Nc1ccccc1C[C@]1(C(=O)N2CCOCC2)COC(c2ccc(OCCCO)cc2)=N1 | 0.808 | 0.04 (inactive) | 0.373 | -0.118 | 0.763 | 2.21 | -0.181 | 1.29 | -0.646 | 0.99 |
| CCCCC(=C=CC[C@H](O)c1ccc(OCCO)cc1)CCO | 0.837 | 0.0311 (inactive) | -0.121 | -0.0795 | 0.694 | 1.55 | 0.251 | 0.195 | -1.13 | -0.727 |
| COCCCNC(=O)[C@@]1(CCC(=O)OC(C)(C)C)N=C(c2ccc(OCCCO)cc2)O[C@H]1c1ccccc1N=[N+]=[N-] | 0.945 | 0.289 (inactive) | 0.26 | 0.325 | 0.62 | 2.01 | 0.843 | 1.25 | 0.279 | 1.16 |
| O=C1OCCC=C[C@H]2OC34C=CCN(Cn5nnc6ccccc65)C(=O)[C@H]3N(CCCO)C(=O)[C@@H]4C12 (stereo not given in full) | -0.841 | -0.0287 (inactive) | -0.353 | -0.13 | 0.0109 | -1.05 | 1.45 | -0.674 | -0.433 | -1.2 |
| C=CCC(OC(C)=O)[C@@H]1[C@@H](N(Cc2ccc(-c3cccc(C(F)(F)F)c3)o2)C(=O)Cc2ccc(OC)cc2)c2cc(OCCCO)ccc2N1C(=O)c1ccc(-c2ccccc2)cc1 (stereo not given in full) | 0.0925 | -0.4 (inactive) | 0.0711 | 0.0178 | 0.251 | 0.206 | -0.155 | 0.272 | 0.121 | -0.94 |
| O=C(O)[C@@H]1C[C@@H]2C(=O)N3CCC[C@H]3C(=O)N2[C@@H]1c1ccc(O)cc1 | -0.0352 | 0.309 (inactive) | 0.0927 | -0.0126 | 0.579 | 0.538 | 0.619 | 0.721 | 0.931 | 0.878 |
| C=C[C@H](C)[C@H](OC(=O)Nc1ccc(SC)cc1)c1ccc(OCCO)cc1 | 0.548 | 2.78 (inactive) | -0.0647 | -0.0533 | 0.575 | 2.19 | 0.277 | 1.06 | 0.516 | 1.04 |
